# VACV Venus inh: inhibitors of vaccinia virus (Venus reporter); 330,000 tested, 0.46% active; Vaccinia virus Venus reporter expression, fluorescence; AID 720580; Potency, µM (titrated, usually from 36.5 µM), most hits filed as inhibitors; calls by dose curve; tested in A549 cells; further: nearly all actives have a fitted effect of over 30% in size
# Pf growth 96h: P. falciparum growth inhibition at 96 hours | 320,000 tested, 6.9% active | Potency, µM (series often up to 28.7 µM), hits mostly inhibitors | AID 504834 | P. falciparum luciferase reporter growth, 96 h
#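 Two-generation exposure (96 h) targets delayed-death phenotype. Reporter parasites carrying integrated firefly luciferase, in red cells at 2% hematocrit and 0.05% parasitemia final, kept at 37 C, 5% CO2; luminescence loss indicates inhibition.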
# Pf growth 48h: P. falciparum growth inhibition at 48 hours (one generation) | P. falciparum luciferase growth in erythrocytes, 48 h | Potency, µM (top dose mostly 28.7 µM), most hits filed as inhibitors | 310,000 tested, 5.9% active | AID 504832
#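 First compound was added to culture medium, then infected red cells at 0.1% parasitemia and 2% hematocrit (final). After incubation at 37 C under 5% CO2, luciferase detection reagent was dispensed and light output recorded.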
# AMA1 RON2 block: inhibitors of Plasmodium falciparum AMA1-RON2 interaction; Potency, µM (titrated, usually from 58.2 µM), actives largely listed as inhibitors; 360,000 tested, 0.2% active; AID 720542; AlphaScreen AMA1-biotinylated RON2 peptide binding; further: nearly all actives have a fitted effect of over 45% in size
#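 AMA1 (3D7) with his tag at 25 nM final met compounds first, then biotinylated RON2 peptide at 25 nM; detection used donor plus acceptor beads, 10 µg/mL apiece, read by AlphaScreen after 30 min at room temperature.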
# VACV mCherry inh: inhibitors of vaccinia virus infection (mCherry reporter signal) | Vaccinia virus mCherry reporter infection, fluorescence | Potency, µM (series often up to 36.5 µM), most hits filed as inhibitors | 310,000 tested, 0.63% active | AID 720579; calls by dose curve; tested in A549 cells; further: nearly all actives have a fitted effect of over 35% in size
# Hits are given with their value; . = inactive; ? = inconclusive; / = no result given; [ ] = dose if it differs, or a comment. The list is not random: actives were taken first. Their share in the collection is about 8.7%. Unless noted, the call rests on the fitted dose curve; in most records, active means well fitted curve in the direction sought with a large enough effect; inconclusive means small, poorly fitted or top-dose-only effect, or another doubt; inactive means no such curve, though single readings can be large; an effect the other way counts as inactive or inconclusive.
SMILES,VACV Venus inh,Pf growth 96h,Pf growth 48h,AMA1 RON2 block,VACV mCherry inh
CCOc1cc(CNCCCN2CCOCC2)ccc1OCC(=O)Nc1cccc2ccccc12,/,2.62µM,2.94µM,.,/
Cc1ccc(C2(c3noc(CN(C)Cc4cnn(C)c4)n3)CCCC2)cc1,.,12µM,.,.,.
Cc1ccc2nc(-c3cccc(Br)c3)cc(C(=O)NC3=NCCS3)c2c1,.,.,4.7µM,.,.
CC(C)COc1ccc(CSCCNC(=S)Nc2ccccc2)cc1,10µM,?,?,.,/
CCC1CN(Cc2cn[nH]c2-c2ccccc2)Cc2cc(OC)ccc2O1 (stereo not drawn),.,/,/,/,.
O=C1[C@@H]2C[C@@H]3C[C@H]1C[C@@](O)(C3)C2,/,.,.,/,/
COc1cccc(-c2nc3c(c(C)nn3-c3ccccc3)c3cc(OC)c(OC)cc23)c1,.,/,/,/,.
CN(CC1CCN(CCc2cccc(C(F)(F)F)c2)CC1)C(=O)c1ccc(F)cc1,.,13.1µM,.,.,.
O=C(c1ccc2c(c1)OCO2)N1CCC2(CC1)Oc1ccc(Cl)cc1C(=O)C21CC(c2cccnc2)=NO1 (stereo not drawn),.,13µM,12µM,.,.
Cc1nn2c(=O)cc(COC(=O)c3cccc(NC(=O)c4ccc(C(C)(C)C)cc4)c3)nc2s1,.,/,/,/,.
Cc1cc(C(=O)CN2C(=O)NC3(CCCc4ccccc43)C2=O)c(C)n1Cc1ccco1 (stereo not drawn),/,/,1.7µM,/,/
CC(C)COC(=O)CCNc1n[nH]c(=O)[nH]c1=O,.,9.3µM,.,.,.
Oc1ccc(-c2cc(-c3ccc(O)cc3)nc(-c3ccccc3)n2)cc1,?,5.86µM,.[0.00184 µM],.,?
Cc1ccc(CN2CCc3nnc(C(NC(=O)c4ccoc4)C(C)C)n3CC2)cc1C (stereo not drawn),.,/,/,/,.
Cc1sc2ncn(CC(=O)N3CCN(c4ccc(F)cc4)CC3)c(=O)c2c1S(=O)(=O)N1CCCCC1,.,/,/,/,.
COc1cccc(CN2C(=O)C(C)Oc3ccccc32)c1 (stereo not drawn),.,?,?,.,.
CCOC(=O)c1cccc(NC(=O)CSc2nc3cc4ccccc4cc3[nH]2)c1,.,/,/,/,.
Oc1[nH]c(N=C2N=c3ccccc3=N2)c2ccccc12,.,2.3µM,.,.,.
Cn1c(=O)c2c(nc(SCC(=O)NCc3ccc4c(c3)OCO4)n2Cc2ccc(F)cc2)n(C)c1=O,.,10µM,13µM,.,.
COc1cc(/C=C/C(=O)Nc2cccc(S(=O)(=O)NC3=NCCCCC3)c2)ccc1OCC#N,.,?,10.4µM,.,.
CNC(=O)/C(C#N)=C/c1c(N2CCN(c3ccccc3)CC2)nc2c(C)cccn2c1=O,.,?,?,.,.
CCOC(=O)c1[nH]c2ccc(F)cc2c1NC(=O)C(C)N1CCc2cc(OC)c(OC)cc2C1 (stereo not drawn),/,?,15µM,.,/
Cc1ccc(NCCN(C)C)c2c(=O)c3cc(O)ccc3sc12,?,/,/,.,1.4µM
CC(C)[C@H](N)C(=O)N[C@H]1CCC2C3CC=C4C[C@@H](O)CC[C@]4(C)C3CC[C@@]21C (stereo partly drawn),13µM,/,/,.,?
C#CCOCCOCCOCCNc1nc(N2CCN(C(=O)CCCCCCCCCCNC(=O)[C@@H](CCC(=O)O)n3cc(CCCCCN)nn3)CC2)nc(N2CCN(C(=O)CCCCCCCCCCNC(=O)[C@H](CO)n3cc(CCCCCN)nn3)CC2)n1,?,5.9µM,2.1µM,.,.
SMILES,VACV Venus inh,Pf growth 96h,Pf growth 48h,AMA1 RON2 block,VACV mCherry inh
COc1cc(-c2csc(NC3CCCCC3)n2)cc(OC)c1OC,.,?,11.7µM,.,.
O=C(CN(CCO)c1ccccc1)Nc1cccc(S(=O)(=O)N2CCCC2)c1,.,13.1µM,.,.,.
COc1ccc(/C=N/Nc2cc(C)nc(-n3nc(C)cc3C)n2)cc1,?,?,1.5µM,.,?
CCc1ccccc1-n1nnc(-c2nsc(NC(=O)c3ccc(C)c(C)c3)n2)c1C,?,/,/,/,.[7.34 µM]
Cc1ccc(S(=O)(=O)NCC(=O)NCC(=O)NC(C)c2ccccc2Br)cc1C (stereo not drawn),?,.,.,.,?
Cn1ccc2cc(S(=O)(=O)N3CCN(C(=O)Nc4ccccc4F)CC3)ccc21,.,/,/,/,.
CCc1cc(=O)oc2cc(C)cc(OCC(=O)NC3CC3)c12,/,?,12µM,.,/
CC(C)NC(=O)CSc1nc2ccccc2n1CC(=O)N(C(C)C)C(C)C,.,4.1µM,.,.,.
O=C(O)c1ccc2c(c1)[C@@H]1C=CC[C@@H]1[C@H](c1ccccn1)N2,/,/,/,13µM,/
CC(C)(O)C#Cc1ccc(CN2CCN(Cc3ccccc3)C(CCO)C2)s1 (stereo not drawn),.,?,?,.,.
Cc1csc2nc(CCNS(=O)(=O)c3ccc(F)cc3)cn12,.,/,/,/,.
Cc1ccc(NCC(=O)Nc2cccc(S(=O)(=O)N(C)C)c2)cc1S(=O)(=O)N1CCCCCC1,?,?,?,.,?
